PubChem BioAssay
Values joined by “and” are separate entries in the source; they are usually repeats but may differ in a detail not shown here. Equal entries are not always repeated. Active and inactive are the calls of the source.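 Rule for the calls, unless noted: active = compounds whose cell count with miR-34 switched on is under 0.7 times the count with it off; inactive = the rest.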

Experiments:
[1] = target: 6-phosphogluconate dehydrogenase, decarboxylating (Homo sapiens) (UniProt P52209); test: inhibition of human phosphogluconate dehydrogenase – biochemical, recombinant enzyme, NADPH absorbance, primary screen (AID 1159550;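 active = at least 20% inhibition of 6-phosphogluconate dehydrogenase activity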); settings: recombinant 6PGD, NADPH absorbance 341 nm; at 10 µM; stronger effect = higher value
[2] = viability loss with induced miR-34 in A549 – imaging, A549 dox-inducible miR-34, nuclei and caspase counts, primary screen (AID 1347080); settings: A549 miR-34 inducible, Hoechst nuclei count, 48 h
[3] = MELAS cybrid and Rieske KO viability enhancers – cell-based, MELAS cybrids, Rieske KO mouse fibroblasts, CellTiter-Glo, primary screen (AID 1508586;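 active = mean z-score across replicates of 1.96 or higher in either the MELAS or the Rieske mutant cell line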;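 note: z relative to plate mean and SD of compound and empty wells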); settings: low glucose
[4] = target: NAD(+) hydrolase SARM1 (Homo sapiens) (UniProt Q6SZW1); test: blocking NAD cleavage by SARM1 SAM-TIR – cell lysate, NAD-Glo luminescence (AID 1508614;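 active = compound whose remaining NAD level is above about 45 nM, limit read from the data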;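 note: higher remaining NAD means stronger inhibition of SARM1 NADase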); settings: SAM-TIR HEK293T lysate NADase, at 1 µM, stronger effect = higher value
[5] = target: Mitogen-activated protein kinase 7 (Homo sapiens) (UniProt Q13164); test: Gal4-ERK5 driven luciferase induction – cell-based, HTS, primary screen (AID 1508626;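 active = luciferase signal above three times the same-plate solvent-only control wells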;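 note: luciferase driven by Gal4-ERK5 fusion binding five Gal4 sites before minimal TATA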); settings: HeLa Gal4-ERK5 transactivation, 18 h, at 5 µM, stronger effect = higher value
[6] = galactose survival enhancers in mitochondrial complex I cybrids – cell-based, galactose medium, ATP luminescence, primary screen (AID 1645843;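 active = z-score of at least 1.8 in each of two replicates, scored against plate mean and spread of sample wells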;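 note: positive z means more ATP and so rescue of galactose-driven cybrid death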); settings: complex I mutant cybrid cells, 72 h, stronger effect = higher value
[7] = compounds altering viability of human ES cells (AID 493140; call rule not given here;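 note: cells exposed to compounds for four days before counting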); settings: human embryonic stem cell survival screen; stronger effect = higher value
[8] = P. berghei load reduction in hepatocytes – cell-based, HepG2, luciferase luminescence, HepG2 viability, primary screen (AID 624349; in the data active = parasite load remaining mostly below about 12%, no sharp cut-off; inactive = mostly above about 10%;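 note: 100% = mean of DMSO negative control wells on the same plate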); settings: P. berghei liver stage in HepG2, luciferase luminescence, concentration not given here; parasite load remaining: stronger effect = lower value; viability: measured here: HepG2 viability without parasites
[9] = stronger effect = lower value, cell number ratio, induced over uninduced
[10] = measured here: relative caspase fold change +Dox/-Dox
[11] = measured here: total cells with miR-34 induction, stronger effect = lower value
[12] = measured here: total cells without miR-34 induction
[13] = MELAS cybrid survival, CellTiter-Glo 48 h, stronger effect = higher value
[14] = Rieske KO mouse fibroblast survival, CellTiter-Glo 72 h

Sequence of Mitogen-activated protein kinase 7 (Homo sapiens) (Q13164 whole entry, looked up, the tested form may be a part): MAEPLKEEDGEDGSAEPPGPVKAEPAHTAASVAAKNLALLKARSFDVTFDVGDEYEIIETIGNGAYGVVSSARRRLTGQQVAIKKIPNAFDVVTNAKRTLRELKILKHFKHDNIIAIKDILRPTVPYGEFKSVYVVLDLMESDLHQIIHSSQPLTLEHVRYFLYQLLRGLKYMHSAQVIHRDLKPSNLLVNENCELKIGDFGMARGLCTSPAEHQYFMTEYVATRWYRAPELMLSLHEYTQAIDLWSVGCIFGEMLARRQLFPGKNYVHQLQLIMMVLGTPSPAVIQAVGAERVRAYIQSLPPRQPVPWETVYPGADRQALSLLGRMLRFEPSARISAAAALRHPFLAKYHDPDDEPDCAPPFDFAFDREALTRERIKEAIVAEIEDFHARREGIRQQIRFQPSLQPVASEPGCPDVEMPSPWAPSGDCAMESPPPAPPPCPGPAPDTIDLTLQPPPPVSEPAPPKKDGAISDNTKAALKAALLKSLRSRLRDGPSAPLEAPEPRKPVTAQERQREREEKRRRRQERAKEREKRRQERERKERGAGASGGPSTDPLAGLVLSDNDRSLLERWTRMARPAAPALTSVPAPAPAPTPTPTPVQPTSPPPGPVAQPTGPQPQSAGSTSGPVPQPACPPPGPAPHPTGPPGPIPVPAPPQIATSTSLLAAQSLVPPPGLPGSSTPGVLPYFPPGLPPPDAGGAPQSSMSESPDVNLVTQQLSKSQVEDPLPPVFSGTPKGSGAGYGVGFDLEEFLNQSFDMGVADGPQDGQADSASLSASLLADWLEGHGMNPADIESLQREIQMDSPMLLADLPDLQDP
Sequence of 6-phosphogluconate dehydrogenase, decarboxylating (Homo sapiens) (P52209 whole entry, looked up): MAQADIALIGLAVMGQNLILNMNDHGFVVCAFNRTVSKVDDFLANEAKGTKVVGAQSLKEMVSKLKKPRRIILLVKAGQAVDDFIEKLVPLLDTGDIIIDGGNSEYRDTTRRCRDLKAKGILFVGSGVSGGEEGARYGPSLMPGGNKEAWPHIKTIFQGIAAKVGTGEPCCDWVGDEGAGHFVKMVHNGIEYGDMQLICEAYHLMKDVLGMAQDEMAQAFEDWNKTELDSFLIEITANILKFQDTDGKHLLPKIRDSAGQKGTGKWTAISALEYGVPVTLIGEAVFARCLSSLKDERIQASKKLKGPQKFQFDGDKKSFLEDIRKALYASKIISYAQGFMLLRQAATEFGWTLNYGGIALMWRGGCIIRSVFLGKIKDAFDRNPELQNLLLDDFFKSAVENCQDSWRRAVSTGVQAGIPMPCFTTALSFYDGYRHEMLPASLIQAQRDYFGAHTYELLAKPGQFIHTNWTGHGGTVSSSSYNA
Sequence of NAD(+) hydrolase SARM1 (Homo sapiens) (Q6SZW1 whole entry, looked up, the tested form may be a part): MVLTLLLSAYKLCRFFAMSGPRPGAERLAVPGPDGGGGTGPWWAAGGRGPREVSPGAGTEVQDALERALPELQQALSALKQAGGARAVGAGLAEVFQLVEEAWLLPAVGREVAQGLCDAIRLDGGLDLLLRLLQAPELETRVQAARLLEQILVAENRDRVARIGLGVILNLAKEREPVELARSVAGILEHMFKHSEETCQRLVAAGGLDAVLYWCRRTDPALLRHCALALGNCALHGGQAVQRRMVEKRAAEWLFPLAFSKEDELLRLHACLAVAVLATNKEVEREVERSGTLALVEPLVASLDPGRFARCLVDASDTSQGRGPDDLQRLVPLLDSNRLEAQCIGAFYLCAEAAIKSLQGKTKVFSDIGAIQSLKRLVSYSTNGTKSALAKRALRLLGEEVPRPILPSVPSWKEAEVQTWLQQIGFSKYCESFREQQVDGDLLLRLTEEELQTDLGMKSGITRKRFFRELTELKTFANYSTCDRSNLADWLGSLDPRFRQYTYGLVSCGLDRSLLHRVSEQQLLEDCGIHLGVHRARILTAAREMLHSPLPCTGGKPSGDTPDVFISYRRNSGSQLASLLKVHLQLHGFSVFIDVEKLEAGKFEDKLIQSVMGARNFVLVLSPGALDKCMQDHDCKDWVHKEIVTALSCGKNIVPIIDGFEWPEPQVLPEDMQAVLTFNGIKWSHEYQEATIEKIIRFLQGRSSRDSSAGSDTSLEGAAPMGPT

For C[N+]1(C)[C@@H]2CC[C@H]1CC(OC(=O)C(O)c1ccccc1)C2 (some centres not stated), the inhibition [1] was -20.5% (inactive), the fold change [2, 9] was 0.938 (inactive) and the fold change [2, 10] was 0.48. The cell count [2, 11] was 8390, the cell count [2, 12] was 8940 and the z-score [3, 13] was -0.289 (inactive). For the same molecule, the z-score [3, 14] was -0.189, the remaining NAD [4] was 10 nM (inactive) and the luciferase signal [5] was 20 AU (inactive).
In the case of N[C@@H](Cc1c[nH]c2ccccc12)C(=O)O, the inhibition [1] is reported as 3.98% (inactive), the fold change [2, 9] is reported as 0.995 (inactive) and the fold change [2, 10] is reported as 0.835. The cell count [2, 11] was 9660, the cell count [2, 12] was 9710 and the remaining NAD [4] was 10 nM (inactive). The luciferase signal [5] was 136 AU (inactive) and the z-score [6] was 0.315 (inactive).
With C[C@]12CC[C@H]3C(=CCc4cc(O)ccc43)[C@@H]1CCC2=O the survival [7] was 2.75 (inactive), the parasite load remaining [8] was 125% (inactive) and the viability [8] was 97.4%. The inhibition [1] was 9.47% (inactive), the fold change [2, 9] was 0.908 (inactive) and the fold change [2, 10] was 1.13. For the same molecule, the cell count [2, 11] was 7380, the cell count [2, 12] was 8130 and the z-score [3, 13] was 0.735 (inactive). For the same molecule, the z-score [3, 14] was 0.488, the remaining NAD [4] was 10 nM (inactive) and the luciferase signal [5] was 84 AU (inactive).
In the case of CC(=O)NCCc1c[nH]c2ccc(O)cc12, the inhibition [1] is reported as 8.58% (inactive), the fold change [2, 9] is reported as 1.02 (inactive) and the fold change [2, 10] is reported as 1.87. The cell count [2, 11] was 10700, the cell count [2, 12] was 10400 and the luciferase signal [5] was 32 AU (inactive). The z-score [6] was 0.08 (inactive).
For C[C@H](CCC(=O)O)[C@H]1CC[C@H]2[C@@H]3CC[C@@H]4C[C@H](O)CC[C@]4(C)[C@H]3CC[C@]12C, the survival [7] was 3.25 (inactive), the parasite load remaining [8] was 106% (inactive) and the viability [8] was 101%. The inhibition [1] was 3.51% (inactive), the fold change [2, 9] was 0.876 (inactive) and the fold change [2, 10] was 1.28. For the same molecule, the cell count [2, 11] was 8840, the cell count [2, 12] was 10100 and the z-score [3, 13] was 0.139 (inactive). The z-score [3, 14] was -0.0326 and the luciferase signal [5] was 76 AU (inactive).
In the case of CC(Oc1ccccc1)C(=O)N[C@@H]1C(=O)N2[C@@H]1SC(C)(C)[C@@H]2C(=O)O (some centres not stated), the survival [7] is reported as 7.92 (inactive), the parasite load remaining [8] is reported as 116% (inactive) and 55% (inactive) and the viability [8] is reported as 109% and 84.1%. The inhibition [1] was 1.89% (inactive), the fold change [2, 9] was 0.935 (inactive) and 0.907 (inactive) and the fold change [2, 10] was 1.21 and 2.74. For the same molecule, the cell count [2, 11] was 8390 and 12400, the cell count [2, 12] was 8980 and 13600 and the z-score [3, 13] was -0.192 (inactive). The z-score [3, 14] was -0.917, the remaining NAD [4] was 10 nM (inactive) and the luciferase signal [5] was 36 AU (inactive).
In the case of O=C1O[C@H]([C@@H](O)CO)C(O)=C1O, the parasite load remaining [8] is reported as -6.73% (active), the viability [8] is reported as 110% and the inhibition [1] is reported as -9.94% (inactive). The fold change [2, 9] was 0.839 (inactive), the fold change [2, 10] was 1.22 and the cell count [2, 11] was 7560. For the same molecule, the cell count [2, 12] was 9010, the z-score [3, 13] was -0.883 (inactive) and the z-score [3, 14] was -0.395. The remaining NAD [4] was 10 nM (inactive) and the luciferase signal [5] was 60 AU (inactive).
In the case of CCCCC/C=C\C/C=C\C/C=C\C/C=C\CCCC(=O)O, the survival [7] is reported as 45.6 (inactive), the inhibition [1] is reported as 9.46% (inactive) and the fold change [2, 9] is reported as 1.06 (inactive) and 1 (inactive). For the same molecule, the fold change [2, 10] was 1.01 and 0.893, the cell count [2, 11] was 5710 and 5370 and the cell count [2, 12] was 5370 and 5360.
For COc1ccc(C(Cl)=C(c2ccc(OC)cc2)c2ccc(OC)cc2)cc1, the survival [7] was 4.42 (inactive), the parasite load remaining [8] was 9.26% (inactive) and 45.4% (inactive) and 50.6% (inactive) and the viability [8] was 85.2% and 70.2% and 89.6%. The inhibition [1] was 7.15% (inactive), the fold change [2, 9] was 0.946 (inactive) and 0.925 (inactive) and the fold change [2, 10] was 1.03 and 1.43. The cell count [2, 11] was 9940 and 11400, the cell count [2, 12] was 10500 and 12300 and the z-score [3, 13] was 0.437 (inactive). The z-score [3, 14] was 0.0944 and the luciferase signal [5] was 40 AU (inactive).
For CC[C@H](CO)NCCN[C@H](CC)CO, the survival [7] was 12.8 (inactive), the parasite load remaining [8] was 28.5% (inactive) and 112% (inactive) and the viability [8] was 48.5% and 92.2%. For the same molecule, the inhibition [1] was -0.439% (inactive), the fold change [2, 9] was 0.912 (inactive) and the fold change [2, 10] was 0.977. For the same molecule, the cell count [2, 11] was 8580, the cell count [2, 12] was 9410 and the z-score [3, 13] was 0.519 (inactive). The z-score [3, 14] was 0.22.
For CC(=O)N[C@@H](Cc1ccccc1)C(=O)O, the inhibition [1] was -1.76% (inactive), the fold change [2, 9] was 0.922 (inactive) and the fold change [2, 10] was 1.14. It also gave a cell count [2, 11] of 8280 and a cell count [2, 12] of 8980.
